# Data published in PubChem BioAssay (Tox21).
# Inconclusive results are not listed. Activity calls are given as the source filed them. Calls come from the whole dose curve; as a rule, active = well fitted cell-killing curve with a large enough effect in the repeat runs; inconclusive = weak or mixed curves, or effect the other way; inactive = flat fitted curve, though single readings scatter.
# Test: qHTS assay to identify small molecule agonists of the TGF-beta/Smad signaling pathway - cell viability counter screen (AID 1346829); note: top concentration of the series differs between compounds; nearly all actives have a fitted effect of over 45% in size
# Details: SBE-bla HEK293T viability, CellTiter-Glo luminescence, 5 h; series mostly up to 76.8 µM
# Excerpt: National Center for Advancing Translational Sciences [NCATS]
# NIH Chemical Genomics Center [NCGC]
# U.S. Environmental Protection Agency [EPA]
# National Institutes of Environmental Health Sciences [NIEHS]
# National Toxicology Program [NTP]
# U.S. Food and Drug Administration [FDA]
# Transforming growth factor beta (TGF-beta) superfamily consists of a large number of structurally related dimeric proteins that act as hormones or local mediators in regulating a wide range of biological functions. This superfamily includes TGF-betas themselves, the bone morphogenetic proteins (BMPs) and the activins. These ligands induce oligomerization of serine/threonine receptor kinases and phosphorylate the cytoplasmic signaling molecules of Smad protein family. CellSensor SBE-bla HEK 293T cell line (Life Technologies, Carlsbad, CA), responsive to TGF-beta was used to screen Tox21 10K compound library for identification of agonists/antagonists of the Smad signaling pathway. This cell line contains a beta-lactamase reporter gene under control of the Smad binding element (SBE) stably integrated into HEK 293T cells. Also cytotoxicity of the compounds was tested in parallel by measuring the cell viability using CellTiter-Glo assay system in the same wells.
# Tox21 Assay Protocol Summary:
# SBE-bla HEK 293T cells were dispensed at 4,000/well in 6 uL of assay medium into black wall/clear-bottom 1536-well plates using a Multidrop Combi (ThermoFisher Scientific, Waltham, MA) dispenser. After the assay plates were incubated at 37 C and 5% CO2 for an overnight, 23 nL of compounds dissolved in DMSO, positive controls or DMSO only was transferred to the assay plate by a Pintool station (Kalypsys, San Diego, CA). The assay plates were incubated at 37 C and 5% CO2 for 5 hr. One uL of LiveBLAzer B/G FRET substrate (Life Technologies) was added using a Flying Reagent Dispenser (FRD, Aurora Discovery, San Diego, CA) and the plates were incubated at room temperature for 2 hr. Fluorescence intensity (405 nm excitation, 460 nm and 530 nm emissions) was measured using an Envision plate reader (PerkinElmer, Shelton, CT). For cytotoxicity read, 4 uL of CellTiter-Glo reagent (Promega Corporation, Madison, WI) was added to each well of the assay plates using FRD. After 30min incubation at room temperature, the luminescence intensity was measured using ViewLux plate reader (PerkinElmer).
# % is set by controls: 0 for no effect and ±100 for the full control effect.
SMILES,outcome,"activity change, negative = cytotoxicity"
NC(=O)Nc1ccccc1,inactive,–
COC(=O)C1=C(C)NC(C)=C(C(=O)OC)C1c1ccccc1[N+](=O)[O-],inactive,–
N=c1nc(N2CCCCC2)cc(N)n1O,inactive,–
N#Cc1ccc(C2CCCc3cncn32)cc1 (stereo not given),inactive,–
O=C[C@H](O)[C@@H](O)[C@H](O)[C@H](O)CO,inactive,–
CC(C)(O)C#CC(C)(C)O,inactive,–
CCOC(C)(C)C,inactive,–
COc1ccc2c(c1)c(CC(=O)OCC(=O)O)c(C)n2C(=O)c1ccc(Cl)cc1,inactive,–
CN(C)CCCN1c2ccccc2CCc2ccc(Cl)cc21,inactive,–
CC(C)NCC(O)c1ccc(NS(C)(=O)=O)cc1 (stereo not given),inactive,–
CCCCCCCCS(=O)(=O)Cl,inactive,–
C1OCOCO1,inactive,–
COC(=O)NN,inactive,–
CCCCCSCCCCC,inactive,–
COc1ccc2c(c1)CCCC2=O,inactive,–
Cc1[nH]c(=O)c(C#N)cc1-c1ccc2nccn2c1,inactive,–
CC(NC(CCc1ccccc1)C(=O)O)C(=O)N1C(=O)N(C)CC1C(=O)O (stereo not given),inactive,–
CN(C(=O)c1c(O)c2ccccc2n(C)c1=O)c1ccccc1,inactive,–
CCc1nccnc1CC,–,3.37% [at 15.8 µM] (inactive)
CCCCC(CC)COC(=O)c1ccccc1O (stereo not given),inactive,–

SMILES,outcome,"activity change, negative = cytotoxicity"
C=COCC1CCC(CO)CC1 (stereo not given),inactive,–
CCOC(=O)Nc1ccc(NCc2ccc(F)cc2)nc1N,inactive,–
O=C(O)CCCc1ccccc1,inactive,–
CC1=CC(C)C(C=O)CC1 (stereo not given),inactive,–
COC(=O)CC(C)=O,inactive,–
OC[C@]1(O)OC[C@@H](O)[C@H](O)[C@@H]1O,inactive,–
CCCCCCCCCCCCCCCCC,inactive,–
OC(CCN1CCCCC1)(c1ccccc1)C1CC2C=CC1C2 (stereo not given),inactive,–
COc1ccccc1OCC(O)CN1CCN(CC(=O)Nc2c(C)cccc2C)CC1 (stereo not given),inactive,–
OCCCC1CCCCC1,inactive,–
CO[Si](CCCOCC1CO1)(OC)OC (stereo not given),inactive,–
CC(C)NC(=O)NC(C)C,inactive,–
COCCCOCCCOC,inactive,–
CCO/C([O-])=N/c1c[n+](N2CCOCC2)no1,inactive,–
c1ccc(CC2=NCCN2)cc1,inactive,–
O=C1CCCCCCCCCCCN1,inactive,–
N=C(N)c1ccc(OCCCOc2ccc(C(=N)N)cc2)cc1,inactive,–
CCC(C)S (stereo not given),–,8.43% [at 2.72 µM] (inactive)
COC(=O)c1c(Cl)c(Cl)c(C(=O)OC)c(Cl)c1Cl,inactive,–
O=C1OC(=O)C2CCCCC12 (stereo not given),inactive,–
